IL1B secr inh = qHTS for Inhibitors of Inflammasome Signaling: IL-1-beta AlphaLISA Primary Screen | THP-1 LPS/ATP IL-1B secretion, AlphaLISA, 16 h; hits give low values | activity change, % at 57.5 µM | 4.7% of 360,000 active | AID 743279, 2014; in the data active = activity change below about -50%; inconclusive = mostly about -30% to -49%
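THP-1 cells pretreated 1 hr with compounds (up to 57.5 uM final), then stimulated with LPS (250 ng/mL final) plus ATP (1.25 mM final); secreted IL-1B measured by AlphaLISA after 16 hr, decreased signal indicating inhibition.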
HT1080 IDH1KD tx = qHTS for induction of synthetic lethality in tumor cells producing 2HG: qHTS for the HT-1080-IDH1KD cell line | HT-1080 IDH1 knockdown viability, ATP luminescence, 48 h | 2% of 360,000 active | AID 686971, 2013 | Potency, µM (titrated, usually from 46.1 µM), inactives show top-dose activity, negative = toxicity, actives largely listed as cytotoxic;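 note: potency is the fitted concentration of half-maximal effect; 0% = DMSO wells and -100% = cell-free medium wells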
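HT-1080-IDH1KD cells (IDH1 knocked down), 750/well in RPMI with 5% FBS, treated with compound 48 h at 37 degrees C. Viability by CellTiter-Glo luminescence, normalised to DMSO and no-cell wells; concentration-response curves classed.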
HT1080NT lethal = qHTS for induction of synthetic lethality in tumor cells producing 2HG: qHTS for the HT-1080-NT fibrosarcoma cell line; 1.6% of 360,000 active; Potency, µM (doses to about 46.1 µM), without a hit: at the highest dose activity, negative = less viability, actives largely listed as cytotoxic; AID 686970, 2013; HT-1080-NT fibrosarcoma viability, CellTiter-Glo ATP luminescence, 48 h;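 note: NT is the 2HG producing partner of a matched IDH1 knockdown line; potency is the fitted concentration of half-maximal effect; 0% = DMSO-treated cells and -100% = media-only wells without cells; nearly all actives have a fitted effect of over 55% in size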
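Toxicity toward the 2HG-producing NT line was scored as %Activity, normalised to DMSO and no-cell wells, from CellTiter-Glo luminescence after 48 hours' treatment.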
TDP1 cell CPT = qHTS for Inhibitors of human tyrosyl-DNA phosphodiesterase 1 (TDP1): qHTS in cells in presence of CPT | AID 686979, 2013 | Potency, µM (highest dose often 46.2 µM), inactives show at the highest dose activity change, negative = growth inhibition, most hits filed as inhibitors | 12% of 420,000 active | chicken DT40 Tdp1-/-;hTDP1 cells + 20 nM CPT, ATP luminescence, 48 h; note: potency is the fitted concentration of half-maximal effect; nearly all actives have a fitted effect of over 55% in size
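Chicken DT40 Tdp1-/- cells complemented with human TDP1, 400 cells/well, exposed to compounds plus 20 nM camptothecin for at least 48 h at 37 C; viability read as ATP content by CellTiter-Glo luminescence.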
12-LOX inh = Primary qHTS assay for inhibitors of human arachidonate 12S-lipoxygenase (ALOX12): Round 2. 1.1% of 580,000 active. Polyunsaturated fatty acid lipoxygenase ALOX12 (Homo sapiens), P18054. purified 12hLO, xylenol orange hydroperoxide absorbance. Potency, µM (top dose mostly 108 µM), for inactives: at the highest dose activity change, negative = inhibition, hits mostly inhibitors; note: potency is the fitted concentration of half-maximal effect
Target sequence (P18054 whole entry, looked up): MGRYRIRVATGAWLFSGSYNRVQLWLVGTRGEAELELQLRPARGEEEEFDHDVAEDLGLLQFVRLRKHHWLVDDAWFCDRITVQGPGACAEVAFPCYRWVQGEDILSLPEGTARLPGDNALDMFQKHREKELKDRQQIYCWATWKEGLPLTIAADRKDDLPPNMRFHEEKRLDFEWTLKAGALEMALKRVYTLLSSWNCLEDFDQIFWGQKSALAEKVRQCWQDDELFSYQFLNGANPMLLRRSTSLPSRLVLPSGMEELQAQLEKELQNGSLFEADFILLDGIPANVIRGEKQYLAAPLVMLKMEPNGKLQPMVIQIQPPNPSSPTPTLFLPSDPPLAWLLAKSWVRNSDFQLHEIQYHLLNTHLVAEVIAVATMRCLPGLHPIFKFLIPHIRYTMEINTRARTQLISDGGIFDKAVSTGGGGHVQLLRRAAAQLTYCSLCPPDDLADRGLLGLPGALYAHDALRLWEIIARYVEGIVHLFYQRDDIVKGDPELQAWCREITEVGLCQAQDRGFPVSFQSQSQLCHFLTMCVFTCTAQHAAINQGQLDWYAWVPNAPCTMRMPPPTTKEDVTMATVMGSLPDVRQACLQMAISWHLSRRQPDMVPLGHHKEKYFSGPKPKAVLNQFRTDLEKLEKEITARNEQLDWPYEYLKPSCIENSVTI
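Hydroperoxide product was detected by ferrous iron/xylenol orange as the 573 to 405 nm absorbance ratio. Arachidonic acid at 40 uM (final) was turned over for 30 min at room temperature by 150 nM human 12hLO, pH 7.0 Hepes buffer, after 15 min compound preincubation.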
DT40 TDP1 no CPT = qHTS for Inhibitors of human tyrosyl-DNA phosphodiesterase 1 (TDP1): qHTS in cells in absence of CPT; DT40 Tdp1-/- hTDP1 cells, no CPT, ATP luminescence, 48 h; Potency, µM (titrated, usually from 46.2 µM), for inactives: at the top dose activity change, negative = growth inhibition, actives largely listed as inhibitors; 15% of 420,000 active; AID 686978, 2013; note: potency is the fitted concentration of half-maximal effect; nearly all actives have a fitted effect of over 55% in size
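No-CPT arm: Tdp1-/-;hTDP1 DT40 cells (400/well) plus compounds, incubated ≥48 hr at 37 °C. Readout CellTiter-Glo luminescence.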
Numbers without * were called inactive; ? = inconclusive; . = not tested or not shown; [ ] = dose if it differs, or a comment. The sample as a whole holds a higher share of hits than the screen did. Unless noted, calls come from the whole dose curve; as a rule, active = well fitted curve in the direction sought with a large enough effect; inconclusive = small, poorly fitted or top-dose-only effect, or another doubt; inactive = no such curve, though single readings can be large; an effect the other way counts as inactive or inconclusive. Unless noted, % is set by controls: 0 for no effect and ±100 for the full control effect.

SMILES	IL1B secr inh	HT1080 IDH1KD tx	HT1080NT lethal	TDP1 cell CPT	12-LOX inh	DT40 TDP1 no CPT
COc1ccc(-c2nc3cnc(N4CCN(C)CC4)nc3n(Cc3ccc(F)cc3)c2=O)cc1	.	.	.	?	?	-24%
COCC(=O)N[C@H]1C[C@@H](CO)N(Cc2cn[nH]c2-c2ccccc2)C1	.	.	.	.	19%	.
COc1ccc(C(=O)N2CCC(c3nn(-c4ccc(Cl)cc4)c(=O)[nH]3)CC2)cc1	.	.	.	.	35µM*	.
Cc1ccccc1COc1ccc(/C=N/NC(=O)c2nnn(-c3nonc3N)c2CN2CCC(C)CC2)cc1	?	-2%	-18%	10µM*	7%	3.3µM*
CN(c1ccccc1)S(=O)(=O)c1cccc(NC(=O)Cn2cnc3ccccc3c2=O)c1	-1	-9%[9.24 µM]	-20%	21µM*	0%	16µM*
Cc1cccc(-c2ncc(CN3CCN(C4CCCC4)C(CCO)C3)cn2)c1 (configuration not stated)	4	-19%	-22%	8%	5%	2%
COc1ccc(C(=O)N2c3nc(-c4ccco4)nn3C3(CCCCC3)[C@@H]3CCCC[C@@H]32)cc1OC	.	.	.	16µM*	-26%	?
Clc1ccc2c(c1)N=C(N1CCNCC1)c1ccccc1N2	.	.	.	13µM*	-12%	9.2µM*
Cc1cc(NS(=O)(=O)c2ccc(N)cc2)nc(C)n1	.	.	.	-4%	-5%[22.9 µM]	-27%
COCCNC(=O)C1(C)Cc2c(-c3ccc4c(c3)OCO4)ccnc2O1 (configuration not stated)	28	18µM*	?	12µM*	3%	8.2µM*
CCn1c(=O)c(C(=O)CN(C)CC(=O)Nc2ccccc2Br)c(N)n(Cc2ccccc2)c1=O	4	-10%	-14%	21µM*	-11%	18µM*
COc1ccc(Nc2nnc(SCC3CCCCO3)s2)cc1 (configuration not stated)	0	14%	4%	-1%	360%	-3%
CC(C)OC(=O)c1ccc(COC(=O)c2cccc(-c3nnc(-c4ccccc4)o3)c2)cc1	12	16%	19%	-25%	-4%	?
COc1ccc(-c2cc(C(F)(F)F)nc(SCC(=O)N3CCC(C)CC3)n2)cc1	.	.	.	?	-1%	?
O=C1/C(=C/c2ccc(F)c(Br)c2)CCc2ccccc21	.	.	.	.	-1%	.
CCCc1ccc(OCc2ccc(C(=O)NN)o2)c(OC)c1	26	-18%	?	6%	2%	23µM*
COc1cc(OC)c(C(=O)/C=C/c2ccccc2)c(O)c1O	-100*	-18%	-16%	?	?	?
c1ccc(NC2(c3nnnn3C3CCCCC3)CCCCC2)cc1	.	.	.	.	32%	.
O=C(COC(=O)c1ccc(O)cc1)Nc1ccc2c(c1)OCO2	6	7%	1%	?	-5%	12µM*
CC1=C[C@@H](CNCc2ccccc2O)[C@H](C(C)C)C[C@H]1Cc1nc2c(C)cccc2[nH]1	.	.	.	.	63µM*	.
O=C1c2ccccc2CCC1CNCCc1ccc(O)cc1 (configuration not stated)	.	.	.	-83%	-2%	21µM*
COC(=O)C1=CN(Cc2ccc(F)cc2)C=C(C(=O)OC)C1c1cc(OC)c(OC)c(OC)c1	-18	-18%	-21%	-5%	0%	1%
O=C1CSC2(C(=O)N(Cc3ccccc3)c3ccccc32)N1c1ccc(Cl)cc1 (configuration not stated)	.	.	.	16µM*	5%	21µM*
CCCn1c(SCC(=O)Nc2ccccc2-c2ccccc2)nnc1-c1ccoc1C	-28	-9%	-7%	16µM*	0%	10µM*
O=c1c2ccccc2oc2cc(NCCCn3ccnc3)ccc12	-19	1%	0%	?	8%	?
SMILES	IL1B secr inh	HT1080 IDH1KD tx	HT1080NT lethal	TDP1 cell CPT	12-LOX inh	DT40 TDP1 no CPT
CCCCCCCCCCS(=O)(=O)N/N=C/c1ccc2c(c1)OCO2	.	.	.	.	-18%	.
COc1ccc(C(=O)Nc2cccc(-c3nc4ncccc4o3)c2C)cc1OC	-15	?	?	-29%	0%	?
O=C(Cc1cscn1)N1CCOc2ccc(CN3CCN(c4ccccn4)CC3)cc2C1	.	.	.	-1%[9.04 µM]	4%	-14%
Cc1ccc(S(=O)(=O)N2CCN(c3nc(-c4cccnc4)nc4ccccc34)CC2)cc1C	.	.	.	.	2%	.
CCCCn1nc2cc(C(=O)NCc3ccc(C(F)(F)F)cc3C(F)(F)F)ccc2c1OCC	-5	0%	0%	?	1%	?
Cc1cc2oc(=O)cc(CN3CCOC(C)C3)c2cc1Cl (configuration not stated)	.	.	.	.	-2%	.
CC1(C(=O)Nc2ccc3c(c2)OCO3)Cc2c(-c3ccc4c(c3)OCO4)ccnc2O1 (configuration not stated)	82	2.1µM*	?	1.8µM*	-10%	2.3µM*
CN(CCOc1ccc(Br)cc1)c1ccc(S(=O)(=O)N2CCOCC2)cn1	.	.	.	.	2%	.
CCc1ccc(N(C(=O)c2ccoc2C)C(C(=O)NC2CCCC2)c2ccc(OC)cc2)cc1 (configuration not stated)	?	0%	17%	23µM*	-24%	18µM*
Cc1cccc(CNc2cc(-c3cccc(C#N)c3)ncn2)c1	.	.	.	21µM*	?	4.6µM*
CCOC(=O)c1cnc2cc(-c3ccc(Cl)cc3)nn2c1-c1ccccc1	.	.	.	?	-11%	13µM*
Cc1ccc(NC(=O)C[n+]2cc(-c3ccccc3)n3c2CCC3)c(C)c1	-16	-16%	-16%	-21%	?	?
Cc1ccc(NC(=O)CN2CCN(S(=O)(=O)c3ccc(C(C)C)cc3)CC2)cc1F	.	.	.	21µM*	?	?
COc1ccc(Cl)cc1C(=O)N1CCC2(CC1)CC(O)CCO2 (configuration not stated)	.	.	.	.	42%	.
COc1ccccc1N1CCN(C(=O)c2cc(S(=O)(=O)N3CCCCC3)ccc2C)CC1	22	-4%	-17%	?	-23%	?
Cc1nc(N2CCN(C(=O)c3ccco3)CC2)c2c3c(sc2n1)CCC3	?	-29%	-29%	16µM*	?	12µM*
Cc1ccc(NC(=S)NC2CCN(Cc3ccccc3)CC2)cc1	-20	9%	8%	?	-10%	?
CCOC(=O)Cc1csc(NC(=O)c2[nH]c3c(c2C)C(=O)CCC3)n1	.	.	.	.	-2%	.
O=C(N/N=C/c1ccccc1OCc1ccccc1)c1cccs1	-1	-13%	-4%	?	-5%	15µM*
CCOC(=O)N1CCC(Nc2c(Nc3cccc(CC)c3)c(=O)c2=O)CC1	36	?	-2%[9.24 µM]	?	5%	18µM*

Source: PubChem (National Center for Advancing Translational Sciences (NCATS))
